From PubChem BioAssay AID1460 (National Center for Advancing Translational Sciences (NCATS), 2008)
Values joined by “and” are separate entries in the source; they are usually repeats but may differ in a detail not shown here. Equal values may be shown once. Screen size: about 270,000 compounds; about 5,800 (2.1%) were called active. Another 16% or so got no clear call; they are omitted. The call rests on the fitted dose curve; in most records, active means well fitted inhibition curve with a large enough effect; inconclusive means small, poorly fitted or top-dose-only effect; inactive means flat fitted curve, though single readings scatter. The list comes from a sample in which actives are over-represented; it also holds similar structures and randomly drawn compounds.

molecular target: Microtubule-associated protein tau (Homo sapiens) (UniProt P10636); experiment: qHTS for Inhibitors of Tau Fibril Formation, Thioflavin T Binding; conditions: recombinant tau K18 P301L (four-repeat tau fragment), heparin-induced fibrillization, ThT fluorescence; series mostly up to 57.4 µM; activity, negative = inhibition: at the top concentration; further: nearly all actives have a fitted effect of over 55% in size
Summary of the method: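 Heparin-induced (20 uM) aggregation of recombinant human K18 P301L tau, 15 uM unlabeled with 0.24 uM labeled, pH 7 acetate buffer, 6 hr at 37 C with compound. Fibrils quantified by 30 uM ThT fluorescence after 1 hr ambient incubation.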
On the % scale 0 is the no-effect control and ±100 the full control effect; potency means the concentration at half of the fitted maximal effect.

Chain of Microtubule-associated protein tau (Homo sapiens) (P10636 561-689 P618L limits assumed): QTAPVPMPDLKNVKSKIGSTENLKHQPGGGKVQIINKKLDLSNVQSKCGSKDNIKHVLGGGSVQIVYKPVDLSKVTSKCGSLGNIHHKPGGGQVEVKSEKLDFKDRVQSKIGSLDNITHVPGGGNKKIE

activity, negative = inhibition, inactive:
O=C(Nc1cccc([N+](=O)[O-])c1)Nc1ccc(Cl)cn1 -5.31%, O=C(O)c1ccc2c(c1)C(=O)N(NC(=O)c1ccc(O)cc1)C2=O -6.31%, O=[N+]([O-])c1cc(-c2nc(-c3ccccc3)no2)ccc1NCc1ccco1 -16.3%, Cc1oc2ncnc(N3CCOCC3)c2c1C(=O)NCCc1ccccc1 4.33%, CCOC(=O)C1CCC(CN(Cc2ccc(OC)cc2)S(=O)(=O)c2ccc(F)c(C(=O)Nc3cc(C)ccc3C)c2)CC1 (stereo not drawn) -2.42%, CCc1ccccc1NC(=O)Cn1c(=O)n(CC2CCC(C(=O)NCCc3ccccc3)CC2)c(=O)c2ccccc21 (stereo not drawn) -5.1%, CCOC(=O)c1ccc(N2C(=O)c3n[nH]c(-c4ccco4)c3C2c2ccc(O)cc2)cc1 (stereo not drawn) -15.9%, COC(=O)c1[nH]c2ccccc2c1NS(=O)(=O)c1ccc(OC)cc1OC -2.82%, O=C(c1ccccc1)c1ccc(OCC(O)CN2CCCC2)cc1 (stereo not drawn) -0.223%, COc1ccccc1CNc1nccn(-c2ccc(F)cc2)c1=O 1.99%, CC(=O)c1ccc(NC(=O)CCc2nc(-c3ccc(C)cc3)no2)cc1 -9.45%, O=C(CCS(=O)(=O)c1ccccc1)N(Cc1cccnc1)c1nc2c(F)cccc2s1 -5.97%, COc1ccc(OC)c(NC(=O)CSC2=Nc3ccccc3C3=NC(CC(=O)NCCc4ccccc4)C(=O)N23)c1 (stereo not drawn) -3.76%, CN(Cc1ccco1)S(=O)(=O)c1nnc(NC(=O)c2ccccc2)s1 -2.1%, COc1ccc(C(=O)NN2C(=O)C3C(c4ccccc4)C=CC(c4ccccc4)C3C2=O)cc1 (stereo not drawn) -6.43%, Cc1ccnc(SCC(N)=O)n1 -5.04%, Cc1cccc(-n2c(=O)c3c(c4cc(C)ccc4n3C)n(CC(=O)Nc3ccccc3Cl)c2=O)c1 7.44%, CCN1CCN(c2ccc([N+](=O)[O-])cc2C(=O)c2ccc(Cl)cc2)CC1 -12.9%, CC(C)OCCCn1c(SCC(=O)c2ccccc2)nc2c(sc3ccccc32)c1=O -3.27%, Cc1cccc(S(=O)(=O)c2cn(Cc3ccccc3)c3cc(N4CCOCC4)c(F)cc3c2=O)c1 -7.93%, COc1ccc(Cn2ccc3nc(C)c(C(=O)Nc4ccc(C)c(F)c4)cc3c2=O)cc1 -2.05%, COc1ccccc1CCNC(=O)c1cccn1-c1nnc(N2CCCCC2)s1 6.81%, COc1cc2c(cc1OC)C(COc1ccc(F)cc1)N(C(=O)c1ccccc1F)CC2 (stereo not drawn) -8.13%, O=C1N/C(=C/c2cccs2)C(=O)N1Cc1ccc(F)cc1 4.61%, Cc1ccc(Cl)cc1N1CCN(S(=O)(=O)c2cc3[nH]c(=O)c(=O)[nH]c3cc2C)CC1 2.21%, Cc1ccc(C)c(Oc2c(C(F)(F)F)oc3c(CN4CCN(C)CC4)c(O)ccc3c2=O)c1 5.1%, Cc1cc(C)c(C#N)c(SCC(=O)Nc2ccccc2)n1 4.95%, Cc1c(-c2cccc(NC(=O)C(C)(C)C)c2)nc2ncccn12 -2.03%, C[N+](C)(CCCCCC[N+](C)(C)CCCN1C(=O)c2cccc3cccc(c23)C1=O)CCCN1C(=O)c2cccc3cccc(c23)C1=O 3.91%, CC1=CC(C)(C)N(C(=O)CSc2nnc(-c3ccccc3)o2)c2ccc(C)cc21 -11.5%, C=CCOc1ccc(/C=N/NC(=O)C(C)Sc2ccccn2)cc1OCC (stereo not drawn) -0.608%, CCc1ccc(NC(=O)CCS(=O)(=O)c2cc3c(cc2Cl)NC(=O)CO3)cc1 1.33%, Cc1ccc(C(=O)Nc2nnc(-c3cccs3)s2)cc1C 4.48%, Cc1ccc(N=Nc2c(C)[nH]n(-c3ccccc3)c2=O)cc1 0.0892%, CCn1cc2nc(SCc3ccccc3Cl)n(CCc3ccccc3)c(=O)c2n1 -12.5%, O=C(O)c1ccccc1C(=O)Nc1ccccc1[N+](=O)[O-] -2.3%, COc1ccc(Cn2ccn(Cc3cccc(OC)c3)c(=O)c2=O)cc1 -1.27%, O=c1c(=O)n(Cc2c(F)cccc2Cl)ccn1Cc1ccccc1 -16.6%, O=C(CCc1cn(Cc2ccc(F)cc2)c2ccccc12)NC1CCCCC1 -4.41%, Cc1ccc2c(=O)c(C(=O)c3ccc(F)cc3)cn(CC(=O)NC3CCCCC3)c2n1 -15%, Cc1ccc(Cl)cc1N(C)C(=O)C1CCCN(c2ncnc3onc(-c4ccc(F)cc4)c23)C1 (stereo not drawn) -15.3%, COCCN(Cc1ccco1)C(=O)Cn1ncc2c([nH]c3ccccc32)c1=O 4.47%, O=C(CN1C(=O)CCn2nc(-c3ccccc3)cc21)NCc1ccccc1 -0.0678%, COc1ccccc1CNC(=O)c1ccccc1NC(=O)c1nsc2ccccc12 3.65%, CSc1ccc(C2C(C(=O)Nc3ccccc3)=C(C)Nc3nc4ccccc4n32)cc1 (stereo not drawn) 17.8%, CCc1nn(CCCC(=O)NCc2ccc(C)cc2)c(=O)c2cc3occc3n12 -5.1%, Cc1ccccc1OCCOc1ccc([N+](=O)[O-])cc1/C=N/n1cnnc1 -19.7%, CC1CCC(NS(=O)(=O)c2ccc3c(c2)n(C)c(=O)c(=O)n3C)CC1 (stereo not drawn) -10.1%, CCN1C(=O)/C(=C\N2CCN(c3ccccc3)CC2)SC1=S -10.5%

Potency, active:
COc1cc(/C=N/Nc2nc3ccccc3s2)ccc1O 5.62 µM, CCc1nc(-c2cc(S(=O)(=O)N3CCN(c4ccc(OC)cc4)CC3)ccc2OC)no1 28.2 µM, CN1/C(=c2/s/c(=C3/C(=O)N(c4ccccc4)NC3=Nc3ccccc3)n(C)c2=O)C(C)(C)c2ccccc21 7.94 µM, Cc1ccc(N=C2NC(=O)/C(=C/C=C/c3ccco3)S2)cc1C 4.47 µM, O=C(CCl)NNc1cccc(Cl)n1 14.1 µM, O=C(/C=C/c1ccc(Cl)c([N+](=O)[O-])c1)c1ccc(O)cc1 15.8 µM, C/C(=N\NC(=O)c1ccc(C)cc1)C1C(=O)c2ccccc2C1=O 5.01 µM, C/C(=N\Nc1cccc(C(=O)O)c1)c1ccc2c(c1)Nc1ccccc1S2 5.01 µM, COc1ccc(N=Cc2c(O)[nH]c3ccccc23)cc1OC 14.1 µM, CCN1CCN(c2cc(C)c3cc(NC(=O)c4cc(Cl)ccc4OC)ccc3n2)CC1 14.1 µM, Cc1ccc(-n2[nH]c(C)c(/C=N/N3C(=O)c4cccc5cccc(c45)C3=O)c2=O)cc1 22.4 µM, Cc1cc(C(=O)N/N=C/c2ccc(O)c([N+](=O)[O-])c2)c(C)n1-c1ccc(F)cc1 14.1 µM, O=C(Cn1c[n+](CC(=O)c2ccc([N+](=O)[O-])cc2)cn1)c1ccc([N+](=O)[O-])cc1 12.6 µM and 20 µM

Potency, inactive:
COc1ccc(N2C(=O)CS(=O)(=O)C23C(=O)N(Cc2ccc(C)cc2)c2ccccc23)cc1Cl (stereo not drawn)
